Values without a mark were called inactive. Records with an inconclusive call do not appear. Active and inactive are the calls of the source. Unless noted, calls follow the shape of the full dose curve.

Experiment [1] can be described thus: Nuclear factor erythroid 2-related factor 2/antioxidant responsive element (Nrf2/ARE) small molecule agonists: qHTS cell viability counter screen in human keratinocytes (AID 1919968; active = well fitted curve in the direction sought with a large enough effect in the repeat runs; an effect the other way counts as inactive or inconclusive; also: nearly all actives have a fitted effect of over 55% in size; also: potency is read from the fitted curve at half-maximal effect). Summed up: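 Fluorescence read-out from CellTiter-Fluor after 1 h at 37 C. Wells held HaCaT-derived ARE-luciferase reporter cells (1,500/well) treated 23 h with DMSO-dissolved compounds. Run in the same wells as the luciferase agonist read.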
For orientation: qHTS replaces the single test concentration by a dilution series.

For experiment [2], the target named is Gonadotropin-releasing hormone receptor (Homo sapiens) (UniProt P30968). In words: Human gonadotropin-releasing hormone receptor (GnRHR) small molecule agonists, calcium flux assay in GnRHR-HEK293 cells (AID 1920063). Also: nearly all actives have a fitted effect of over 35% in size. Summed up:
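Calcium-dye fluorescence, Ex/Em=480/540, recorded every 1 sec over 3 min after compound addition to GnRHR-HEK293 cells. Cells had been seeded 18 hours earlier and dye-loaded for 1 hour at 37 C. Fifteen concentrations, triplicates.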

For experiment [3], the target named is KiSS-1 receptor (Homo sapiens) (UniProt Q969F8). As to the kind of experiment: Human kisspeptin (KISS1R) small molecule agonists, calcium flux assay in KISS1R-HEK293 cells (AID 1920064; active = well fitted curve in the direction sought with a large enough effect in the repeat runs; an effect the other way counts as inactive or inconclusive). In short, it runs like this: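 Calcium flux read-out: kinetic fluorescence at Ex/Em=480/540, 1 s intervals over 3 min, after pin-tool compound addition to dye-loaded KISS1R-HEK293 cells. Fifteen concentrations, triplicates.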
Chain of KiSS-1 receptor (Homo sapiens) (Q969F8 whole entry, looked up): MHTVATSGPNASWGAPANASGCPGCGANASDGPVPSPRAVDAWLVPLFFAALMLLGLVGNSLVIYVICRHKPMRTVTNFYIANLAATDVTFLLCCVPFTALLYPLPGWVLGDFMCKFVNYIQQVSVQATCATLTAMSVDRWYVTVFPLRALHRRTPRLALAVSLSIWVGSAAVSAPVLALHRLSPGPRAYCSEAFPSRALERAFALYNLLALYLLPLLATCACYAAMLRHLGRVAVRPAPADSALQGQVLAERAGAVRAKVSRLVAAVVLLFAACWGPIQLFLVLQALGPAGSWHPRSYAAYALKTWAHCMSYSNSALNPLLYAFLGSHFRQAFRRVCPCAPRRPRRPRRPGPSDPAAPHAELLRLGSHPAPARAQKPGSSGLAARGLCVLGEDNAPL
For orientation: Calcium assays in cells follow changes in intracellular calcium, usually with a dye or a luminescent sensor.

Experiment [4] can be described thus: G protein-coupled receptor (GPCR) small molecule agonists, calcium flux assay: HEK293 wild type cell line counter screen (AID 1920065). Summed up:
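Agonist mode; 18 h seeding at 37 C, 1 h dye load at 37 C; compounds pinned from DMSO, ATP as positive control; kinetic fluorescence 480/540 nm, 3 min, 1 s reads; 15 concentrations, triplicate.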

A short description of experiment [5]: p53 small molecule agonists, cell-based qHTS assay with rat liver microsomes (AID 1963578). In short, it runs like this: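 Agonist mode in p53RE-bla reporter cells, with compounds co-incubated 16 h at 37 C alongside 0.5 mg/mL rat liver microsomes and 0.5 mg/mL NADPH (final), followed by a 2 h LiveBLAzer detection step.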
The nature of experiment [6]: p53 small molecule agonists, cell-based qHTS assay with rat liver microsomes: qHTS cell viability counter screen (AID 1963580). Also: nearly all actives have a fitted effect of over 45% in size. In short, it runs like this: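 After the beta-lactamase ratio was read, CellTiter-Glo was added to the same wells and luminescence measured at 30 min; cells had been treated 16 h at 37 C with compounds, rat liver microsomes and NADPH (0.5 mg/mL final each).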

The target in experiment [7] is 5-hydroxytryptamine receptor 2A (Homo sapiens) (UniProt P28223). In words: 5-hydroxytryptamine receptor 2A (HTR2A) small molecule antagonists, cell-based qHTS assay (AID 1963586). Also: nearly all actives have a fitted effect of over 45% in size. Summed up: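 CHO cells stably expressing human HTR2A were plated for 18 h at 37 C, then loaded with calcium dye for 1 h. Compounds were preincubated 5 min at room temperature before DOI (4 nM solution) was added. Kinetic fluorescence was read for 3 min.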
Chain of 5-hydroxytryptamine receptor 2A (Homo sapiens) (P28223 whole entry, looked up): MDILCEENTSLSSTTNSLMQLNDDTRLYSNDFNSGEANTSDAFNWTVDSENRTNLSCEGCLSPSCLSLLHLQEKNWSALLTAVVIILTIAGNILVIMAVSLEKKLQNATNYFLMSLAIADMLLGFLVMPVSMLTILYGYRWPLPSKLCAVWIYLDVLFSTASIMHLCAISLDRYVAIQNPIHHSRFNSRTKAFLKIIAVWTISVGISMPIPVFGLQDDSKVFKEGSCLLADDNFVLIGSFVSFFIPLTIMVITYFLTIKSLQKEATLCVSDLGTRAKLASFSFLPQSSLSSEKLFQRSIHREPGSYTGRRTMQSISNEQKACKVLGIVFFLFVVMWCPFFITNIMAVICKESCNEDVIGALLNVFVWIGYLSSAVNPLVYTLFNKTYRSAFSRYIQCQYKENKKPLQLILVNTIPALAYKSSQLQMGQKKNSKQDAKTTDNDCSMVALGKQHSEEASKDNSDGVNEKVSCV

For experiment [8] the target is unchanged. As to the kind of experiment: 5-hydroxytryptamine receptor 2A (HTR2A) small molecule agonists, cell-based qHTS assay (AID 1963587). Also: nearly all actives have a fitted effect of over 30% in size. In short, it runs like this: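 CHO cells stably expressing human HTR2A, plated 18 h, loaded with calcium dye 1 h at 37 C. Agonist mode: compounds added and intracellular calcium fluorescence recorded kinetically for 2 min at 1 sec intervals.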

For experiment [9], the target named is Muscarinic acetylcholine receptor M1 (Homo sapiens) (UniProt P11229). In words: Cholinergic receptor muscarinic 1 (CHRM1) small molecule antagonists, cell-based qHTS assay (AID 1963588). Also: nearly all actives have a fitted effect of over 40% in size. Summed up:
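Compounds were tested at 15 concentrations in three independent runs. Dye-loaded CHRM1-CHO cells were exposed 5 min at room temperature before stimulation by acetylcholine added at 50nM. Intracellular calcium was read kinetically on FDSS for 3 min.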

Experiment [10] shares this target. In words: Cholinergic receptor muscarinic 1 (CHRM1) small molecule agonists, cell-based qHTS assay (AID 1963589). Also: nearly all actives have a fitted effect of over 35% in size. In short, it runs like this: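 Calcium flux read-out: kinetic fluorescence at 1 sec intervals after pin-tool compound addition to dye-loaded CHRM1-CHO cells (human M1). Agonist mode; 15 concentrations tested in triplicate independent runs.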
Experiment [11] is described as follows: cAMP Responsive Elements (CRE) small molecule agonists, cell-based qHTS assay (AID 1963590). In short, it runs like this: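 Beta-lactamase reporter readout: LiveBLAzer B/G FRET substrate, 2 h at room temperature, added after 3 h compound treatment of CRE-bla HEK 293T cells at 37 C/5% CO2.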
A short description of experiment [12]: cAMP Responsive Elements (CRE) small molecule antagonists, cell-based qHTS assay (AID 1963591; active = well fitted inhibition curve with a large enough effect in the signal ratio in the repeat runs, not every such curve was filed as active; the % refers to the signal ratio). In short, it runs like this: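 HEK293T CRE-bla; 18 h preincubation; compound pin-transfer; NKH477 0.25 uM final, 3 h, 37 C; LiveBLAzer FRET substrate 2 h RT.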
The target of experiment [13] is Beta-2 adrenergic receptor (Homo sapiens) (UniProt P07550). In words: Adrenergic beta2 receptor (ADRB2) small molecule antagonists, cell-based qHTS assay (AID 1963592). Also: series mostly up to about 92 µM; nearly all actives have a fitted effect of over 50% in size. Summed up:
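Assay format: CHO-ADRB2 cells, 18-20hr seeding at 37C/5% CO2, then compound plus 1nM isoproterenol agonist mix for 0.5hr RT. Homogeneous time-resolved fluorescence cAMP detection after 1hr, expressed as 665/615 nm ratio.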

For experiment [14] the target is unchanged. As to the kind of experiment: Adrenergic beta2 receptor (ADRB2) small molecule agonists, cell-based qHTS assay (AID 1963593).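 Also: CHO cells stably overexpressing human ADRB2.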 In short, it runs like this: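 CHO cells stably over-expressing ADRB2 were plated overnight at 37C, then dosed with compounds plus a stimulation mix containing 100uM IBMX and 25uM Ro-20-1724 for 0.5hr at room temperature. cAMP was measured by HTRF competition, 1hr.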

Experiment [15] addresses D(2) dopamine receptor (Homo sapiens) (UniProt P14416). As to the kind of experiment: Dopamine D2 receptor (DRD2) small molecule agonists, cell-based qHTS assay (AID 1963594). Also: nearly all actives have a fitted effect of over 35% in size. Summed up: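 HEK293 cells stably expressing human DRD2, pre-treated with PDE inhibitor Ro20-1724 (0.1 mM final) and compound 10 min at room temperature, then stimulated with NKH477 (200nM […]) for 30 min. cAMP read by HTRF (665/620 nm).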

The target is the same in experiment [16]. In words: Dopamine D2 receptor (DRD2) small molecule antagonists, cell-based qHTS assay (AID 1963595; active = well fitted inhibition curve with a large enough effect in the signal ratio in the repeat runs, with a control signal flat; the % refers to the signal ratio). Summed up: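 Antagonist mode in DRD2-HEK293 cells: after compound addition with 0.1 mM Ro20-1724, cells received quinpirole (12 nM) and NKH477 (200 nM) for 30 min at room temperature; HTRF cAMP read after 1 h detection.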
Experiment [17] is described as follows: p53 small molecule agonists, cell-based qHTS assay with human liver microsomes (AID 1963577).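 Also: p53 response element beta-lactamase reporter cells with liver microsomes plus NADPH.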 Summed up:
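In this qHTS, p53 response-element beta-lactamase cells receive test compound together with a microsome/NADPH activating system (0.5 mg/mL final each) and are incubated 16 h at 37 C before LiveBLAzer fluorescence detection.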

The nature of experiment [18]: p53 small molecule agonists, cell-based qHTS assay: qHTS cell viability counter screen (AID 1963581). Also: nearly all actives have a fitted effect of over 45% in size. In short, it runs like this: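 Cytotoxicity read-out: ATP-based luminescence (CellTiter-Glo, 30 min RT) measured in the same wells as the p53 reporter assay, HCT-116 p53RE-bla cells, 16 h compound exposure at 37 C.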
Experiment [19] can be described thus: p53 small molecule agonists, cell-based qHTS assay (AID 1963582; active = well fitted activation curve with a large enough effect in the signal ratio in the repeat runs, not every such curve was filed as active; the % refers to the signal ratio). Summed up: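 Fluorescence intensity read-out of a beta-lactamase reporter under a p53 response element. Cells were exposed to DMSO-dissolved compounds for 16 h at 37 C, then developed with FRET substrate for 2 h at RT.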
A short description of experiment [20]: p53 small molecule agonists, cell-based qHTS assay with human liver microsomes: qHTS cell viability counter screen (AID 1963579). Also: nearly all actives have a fitted effect of over 45% in size. In short, it runs like this:
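Metabolically activated exposure: compounds, human liver microsomes and NADPH (0.5 mg/mL final apiece) were added to p53RE-bla cells seeded 5 h earlier, left 16 h at 37 C, and then assessed for viability by CellTiter-Glo luminescence.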

Chain of D(2) dopamine receptor (Homo sapiens) (P14416 whole entry, looked up): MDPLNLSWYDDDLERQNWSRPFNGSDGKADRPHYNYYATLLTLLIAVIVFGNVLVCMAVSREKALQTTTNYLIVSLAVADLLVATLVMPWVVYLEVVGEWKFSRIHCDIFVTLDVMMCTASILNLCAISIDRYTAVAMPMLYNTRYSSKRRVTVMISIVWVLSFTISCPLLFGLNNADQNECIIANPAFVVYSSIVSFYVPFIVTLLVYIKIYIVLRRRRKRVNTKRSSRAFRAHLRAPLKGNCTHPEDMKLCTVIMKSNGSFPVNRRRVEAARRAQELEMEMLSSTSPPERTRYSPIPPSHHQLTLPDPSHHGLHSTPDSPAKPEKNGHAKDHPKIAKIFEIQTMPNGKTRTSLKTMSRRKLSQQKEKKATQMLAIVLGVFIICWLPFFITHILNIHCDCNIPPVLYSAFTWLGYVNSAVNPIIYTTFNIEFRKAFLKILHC
Chain of Beta-2 adrenergic receptor (Homo sapiens) (P07550 whole entry, looked up): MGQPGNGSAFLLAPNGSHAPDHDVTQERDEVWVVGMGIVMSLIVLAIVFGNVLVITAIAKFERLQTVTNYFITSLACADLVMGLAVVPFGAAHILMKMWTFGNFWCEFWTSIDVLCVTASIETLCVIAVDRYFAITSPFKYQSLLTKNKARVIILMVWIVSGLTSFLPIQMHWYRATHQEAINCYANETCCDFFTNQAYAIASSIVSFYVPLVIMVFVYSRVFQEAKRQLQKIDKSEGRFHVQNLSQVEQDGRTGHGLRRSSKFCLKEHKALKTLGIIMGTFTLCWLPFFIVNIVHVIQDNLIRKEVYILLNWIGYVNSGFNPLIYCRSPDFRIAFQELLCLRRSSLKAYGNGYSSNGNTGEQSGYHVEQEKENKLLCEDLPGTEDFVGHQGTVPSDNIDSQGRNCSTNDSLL
Chain of Muscarinic acetylcholine receptor M1 (Homo sapiens) (P11229 whole entry, looked up): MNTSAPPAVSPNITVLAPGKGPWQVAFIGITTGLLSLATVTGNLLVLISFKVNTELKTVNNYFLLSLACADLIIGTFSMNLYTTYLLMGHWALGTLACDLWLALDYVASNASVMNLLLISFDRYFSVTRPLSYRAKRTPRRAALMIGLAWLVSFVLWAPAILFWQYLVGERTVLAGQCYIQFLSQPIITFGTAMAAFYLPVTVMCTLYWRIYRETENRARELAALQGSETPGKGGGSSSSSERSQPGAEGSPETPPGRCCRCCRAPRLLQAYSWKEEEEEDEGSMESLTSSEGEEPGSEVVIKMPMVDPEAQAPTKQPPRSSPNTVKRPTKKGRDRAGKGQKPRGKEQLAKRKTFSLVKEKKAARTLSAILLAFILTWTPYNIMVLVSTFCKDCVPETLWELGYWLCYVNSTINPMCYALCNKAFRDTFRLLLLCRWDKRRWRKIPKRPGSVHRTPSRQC
Chain of Gonadotropin-releasing hormone receptor (Homo sapiens) (P30968 whole entry, looked up): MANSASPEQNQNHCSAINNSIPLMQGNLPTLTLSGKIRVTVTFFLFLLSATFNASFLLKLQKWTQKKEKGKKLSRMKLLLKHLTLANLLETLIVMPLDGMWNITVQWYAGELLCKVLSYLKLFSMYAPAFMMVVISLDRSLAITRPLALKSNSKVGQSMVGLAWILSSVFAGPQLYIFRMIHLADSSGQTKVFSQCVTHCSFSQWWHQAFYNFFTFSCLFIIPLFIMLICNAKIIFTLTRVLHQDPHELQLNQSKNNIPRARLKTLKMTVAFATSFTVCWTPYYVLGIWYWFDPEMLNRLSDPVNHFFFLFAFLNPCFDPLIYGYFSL

Regarding `N#CN=C1SCCN1Cc1ccc(Cl)nc1`, the Potency entry in experiment [1], in experiment [2], in [3], in [4], in [5] and in experiment [6] was “inactive” throughout. Further, the Potency entry in experiment [7], in experiment [8], in experiment [9], in [10], in experiment [11] and in experiment [12] was “inactive” each time. In addition, the Potency entry in [13], in [14], in experiment [15] and in experiment [16] was “inactive” each time.

With `C[C@H]1[C@@H]2Cc3ccc(O)cc3[C@@]1(C)CCN2C`, the Potency result in [1], in [2], in experiment [3], in experiment [4], in experiment [17] and in experiment [18] was “inactive” in each case. For the same compound, the Potency entry in experiment [19], in [7], in experiment [8], in experiment [9], in experiment [10] and in experiment [11] was “inactive” in each case. Further, the Potency entry in experiment [12], in experiment [13], in [14], in experiment [15] and in experiment [16] was “inactive” each time.

With `C[C@]12Cc3cn[nH]c3C[C@@H]1CC[C@@H]1[C@@H]2CC[C@@]2(C)[C@H]1CC[C@]2(C)O`, the Potency in experiment [1] was 29.8 µM (active). For the same compound, the Potency entry in experiment [2], in [3], in [4], in experiment [5], in [20] and in [6] was “inactive” each time. The Potency entry in [18], in experiment [19], in experiment [13], in experiment [15] and in experiment [16] was “inactive” in each case.

`Clc1ccc(C(Cl)(Cl)Cl)cc1Cl`: the Potency entry in experiment [1], in [2], in experiment [3], in [4], in [17] and in experiment [6] was “inactive” each time. The Potency result in experiment [18], in [19], in experiment [7], in [8], in [9] and in [11] was “inactive” each time. In addition, the Potency entry in experiment [12], in experiment [13], in [14] and in experiment [15] was “inactive” in each case.

Take `Clc1ccc(CSC(Cn2ccnc2)c2ccc(Cl)cc2Cl)cc1` (centres undefined): the Potency in experiment [1] is 29.8 µM (active). Moreover, the Potency entry in [2], in experiment [3], in experiment [4], in experiment [17], in [5] and in experiment [6] was “inactive” each time. Further, the Potency result in experiment [11], in experiment [13], in experiment [14], in experiment [15] and in experiment [16] was “inactive” in each case.

For `O=c1[nH]c2ccccc2n1CCCN1CCC(n2c(=O)[nH]c3cc(Cl)ccc32)CC1`, the Potency entry in experiment [1], in experiment [2], in experiment [3], in experiment [4], in [5] and in [20] was “inactive” in each case. Also, the Potency result in [6] and in experiment [18] was “inactive” each time.

For the compound `Cc1nnc(-c2ccccc2)c(=O)n1N`, the Potency result in experiment [1], in experiment [2], in experiment [3], in experiment [4], in [5] and in [20] was “inactive” throughout. Moreover, the Potency entry in [18], in experiment [19], in experiment [7], in [8], in experiment [9] and in experiment [10] was “inactive” throughout. Moreover, the Potency entry in [11], in [12], in [13], in experiment [15] and in experiment [16] was “inactive” throughout.

Consider `CCN(CC)c1nc(C)cc(OP(=S)(OC)OC)n1`, for which the Potency result in [1], in experiment [2], in [3], in experiment [4], in [17] and in experiment [20] was “inactive” throughout. For the same compound, the Potency result in experiment [6], in [18], in experiment [19], in [7], in experiment [8] and in [9] was “inactive” in each case. For the same compound, the Potency result in experiment [11], in [12], in [15] and in experiment [16] was “inactive” in each case.

`C[C@]12CC[C@H]3[C@@H](CCC4=CC(=O)CC[C@@H]43)[C@@H]1CC[C@@H]2OC(=O)CCC1CCCCC1`: the Potency entry in experiment [1], in experiment [2], in [3], in experiment [4], in experiment [17] and in experiment [6] was “inactive” each time. The Potency entry in experiment [18], in experiment [7], in [8], in experiment [9], in experiment [10] and in experiment [11] was “inactive” in each case. The Potency entry in experiment [12], in experiment [13] and in experiment [15] was “inactive” each time.

The record behind these values is PubChem BioAssay (Tox21).
